Sampled rows, rich in hits. Any-hit rate of the full collection: about 2.1%.
BaF3 parental: parental Ba/F3 cell viability inhibition, counter-screen for JAK2V617F inhibitor project, murine pro-B, CellTiter-Glo luminescence | CellTiter-Glo ATP luminescence | inhibition, % at 5.6 µM | 220,000 compounds, 1.1% hits | AID 1486, 2009;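 active = inhibition above a per-campaign cutoff, the mean inhibition of all tested compounds plus 3 SD, cut at about 27% in these data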
IEC-6 cytotox: cytotoxicity in IEC-6 intestinal epithelial cells, primary screen, cytotoxicity control for KLF5 inhibitor project, cell-based, luminescence; IEC-6 cytotoxicity, luminescence viability; inhibition, % at 5 µM; 290,000 compounds, 0.78% hits; AID 1825, 2009; in the data active = inhibition above about 22%
aSyn UTR inh: MLPCN primary screen, SNCA 5' untranslated region. alpha-synuclein 5'UTR reporter, inhibitor activity. inhibition, % (tested at 7.5 µM). 300,000 compounds, 0.82% hits; in the data active = inhibition above about 60%;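 also: H4 neuroglioblastoma cells stably carrying SNCA 5'UTR luciferase fusion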
APP transl inh: inhibitors of APP translation via 5'UTR reporter, primary screen, APP 5'UTR luciferase, SH-SY5Y cells; inhibition, % at 2 µM; 190,000 compounds, 0.82% hits; SH-SY5Y APP 5'UTR-luciferase reporter, luminescence;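 active = inhibition above a set limit, derived from the sample mean plus 3 SD, cut at about 45% in these data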
Ba/F3 V617F tox: reduced viability of JAK2V617F-dependent Ba/F3 cells, primary screen, JAK2V617F inhibitor project, cell-based, Ba/F3 EpoR-JAK2V617F, luminescence. ATP luminescence. inhibition, % at 5.6 µM. 220,000 compounds, 1.1% hits. AID 1446, 2008;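 active = inhibition above the campaign mean plus 3 SD over all tested compounds, cut at about 24% in these data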;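 also: cytokine-independent growth of Ba/F3 cells driven by EpoR plus mutant JAK2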
KLF5 inhibitor: KLF5 expression inhibitors, primary screen, DLD-1 cells, luminescence; DLD-1 KLF5 promoter-luciferase reporter; inhibition, % at 5 µM; 290,000 compounds, 0.23% hits; AID 1700, 2009;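 active = inhibition above a per-plate limit of that plate's mean compound inhibition plus 3 SD, cut at about 60% in these data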;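 also: higher means less KLF5 promoter-driven luciferase light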
Hits are given with their value; . = inactive; / = no result shown.

SMILES | BaF3 parental | IEC-6 cytotox | aSyn UTR inh | APP transl inh | Ba/F3 V617F tox | KLF5 inhibitor
O=C1c2ccccc2C(=O)C1c1ccnc2ccccc12 | . | . | 89 | . | . | .
CC(=O)OCCNc1cc(Sc2nc3ccccc3[nH]2)c2nonc2c1[N+](=O)[O-] | . | . | . | 79.3 | . | .
Cc1cccc(C(=O)N2CCCC(N3CCN(c4ccccc4)CC3)C2)n1 (configuration not stated) | / | . | . | / | / | .
Oc1c(I)cc(Cl)c2cccnc12 | . | . | . | . | . | .
CCOC(=O)c1ccc(NC(=O)NCc2ccccc2OC)cc1 | . | . | . | . | . | .
O=C(N/N=C/c1ccc(O)c(O)c1)c1ccc(CSc2cccc3cccnc23)cc1 | 26.9 | . | . | . | 61.8 | .
COc1cccc(/C=N/NC(=O)c2cc(-c3cccn3C)n[nH]2)c1O | . | . | 94.7 | . | . | .
CCN(CC)S(=O)(=O)c1cc(NC(=O)CNc2cccc(S(=O)(=O)N3CCCC3)c2)ccc1C | / | / | . | / | / | /
CCCC(=O)Nc1ccc(C(=O)Nc2ccc([N+](=O)[O-])cc2OC)cc1 | . | . | . | . | . | .
COc1ccc(NC(=O)c2cn(CCC#N)nc2-c2cc3ccccc3o2)cc1 | . | . | . | 46 | . | .
Cc1ccc(-c2cc(N)nc(-c3ccccc3)c2)cc1 | / | . | . | / | / | .
CCCc1n(CC)c2ccccc2[n+]1CC(O)COC1CCCCC1 (configuration not stated) | 50 | . | . | . | 33 | .
Clc1ccc(-c2nc(-c3ccccn3)no2)cc1Cl | . | . | . | . | . | .
Cc1ccc(NC(=S)/N=C(\N)Nc2nc(C)c3cc(C)c(C)cc3n2)cc1C | 38 | . | . | . | . | .
Cc1cc2c(cc1C)C(c1cc(Br)ccc1F)CC(=O)N2 (configuration not stated) | . | . | 65 | . | . | .
COC(=O)c1cnn(-c2cc(Oc3ccccc3)ncn2)c1N | . | . | . | . | . | .
CCN1C(=O)[C@H]2[C@@H](c3ccc(-c4ccccc4)cc3)N3CCC[C@@]3(C(=O)OC)[C@H]2C1=O | / | / | . | / | / | /
CC(=O)Nc1nc2ccccc2n1Cc1ccccc1Cl | . | . | 86.6 | / | . | .
CCCCC(=NCCc1c(C)[nH]c2ccc(OC)cc12)C1=C(O)CC(c2ccccc2)CC1=O (configuration not stated) | . | . | 119 | 78 | . | .
O=C(c1ccc([N+](=O)[O-])cc1)N1CCN(C2=NS(=O)(=O)c3ccccc32)CC1 | / | . | . | / | / | .
CC1=CC(C)(C)N2C(=O)C3(SCC(=O)N3c3ccc(O)cc3)c3cc(C)cc1c32 (configuration not stated) | . | . | . | . | . | .
Cc1nn(C)c(C)c1CN(C)S(=O)(=O)c1ccc2ccccc2c1 | 46.0 | . | / | 47.3 | 45.5 | .
CN1CCN(CC(=O)N2c3ccccc3C(C)(c3ccccc3)CC2(C)C)CC1 (configuration not stated) | . | . | . | . | 30 | .
COC(=O)c1ccc(CN(c2ccc(C(=O)O)c(O)c2)S(=O)(=O)c2ccc(Cl)c([N+](=O)[O-])c2)cc1 | / | . | . | / | / | .
CCS(=O)(=O)c1ccc(N=Nc2ccc(O)c3ncccc23)c(OC)c1 | . | . | 78 | 63 | . | .
SMILES | BaF3 parental | IEC-6 cytotox | aSyn UTR inh | APP transl inh | Ba/F3 V617F tox | KLF5 inhibitor
CC(C)(C)NC(=O)C(c1ccncc1)N(Cc1cccs1)C(=O)Cn1nnc(-c2ccc(F)cc2)n1 (configuration not stated) | . | . | . | . | . | .
CC(C)Oc1ccc(CCN=C(N)N=C(N)N)cc1Cl | 36 | . | . | . | . | .
COc1ccc2nc(Nc3nc(CSc4nc5ccccc5[nH]4)cc(=O)[nH]3)nc(C)c2c1 | . | . | 103 | . | . | .
C(=N\Nc1nncc2ccccc12)/c1ccccn1 | / | . | 98 | / | / | .
CCOc1ccc(N(CC(=O)NC2CCCCC2)S(=O)(=O)c2ccccc2)cc1 | / | . | . | / | / | .
CCc1ccc(N2C(=O)C3C4CCC(C4=C(C)C)C3C2=O)cc1 (configuration not stated) | . | . | . | . | . | .
O=[N+]([O-])c1ccc(N/N=C/c2sc(N3CCOCC3)nc2-c2ccccc2)c(S(=O)(=O)Nc2ccc(Cl)cc2)c1 | . | . | 76 | . | . | .
O=C(Oc1c(-c2ccccc2)c(=O)n2c3c(cccc13)CC2)c1cccc([N+](=O)[O-])c1 | . | . | 77.3 | / | . | .
COc1ccccc1N=Nc1nc(-c2ccccc2)c(-c2ccccc2)[nH]1 | . | . | . | . | . | .
O=S(=O)(c1ccc(Cl)cc1)N1CCN(Cc2ccc(O)c3ncccc23)CC1 | . | . | 77.2 | . | . | .
O=C(Nc1ccc(C(=O)Nc2ccccc2Cl)cc1)c1cccnc1 | / | . | / | / | / | .
Cc1ccc(-c2nnc3c(C(F)(F)F)nc4ccccc4n23)cc1 | . | . | 71 | . | . | .
CCc1nc2c(c(=O)c3ccccc3n2C)c(=O)n1CCc1ccc(OC)cc1 | . | 25.8 | 74.0 | . | . | .
CN(C)c1cccc(C(=O)N2CCCC(C(=O)c3cc(F)ccc3F)C2)c1 (configuration not stated) | . | . | . | . | . | .
CN(C(=S)NCCN1CCOCC1)C(c1ccccc1)c1ccccc1 | 44 | . | . | . | . | .
Cc1ccc(-n2nc(C)c3c(C)c(CCC(=O)Nc4ccc(CN5CCCC5)cc4)c(C)nc32)cc1 | . | . | 103.6 | / | . | .
Cc1cccc(C(=O)O/N=C/c2c(N3CCOCC3)n(C)c3ccccc23)c1 | . | . | 72 | . | . | .
Cc1oc2c(c(=O)c1C)C(=O)CC(c1ccccc1)C2 (configuration not stated) | . | . | . | . | . | .
COC(=O)c1ccc(CSCc2ccc(C#N)cc2)cc1 | / | . | . | / | / | .
C[n+]1ccccc1N1CCN(c2ccccc2Cl)CC1 | 62 | . | . | . | 56 | .
N#CCCn1cc(C(=O)Nc2ccc(C(=O)O)cc2)c(-c2cc3ccccc3o2)n1 | . | . | . | . | . | .
Cc1ccc(S(=O)(=O)N2CCN(c3nccnc3C#N)CC2)cc1 | . | . | . | / | . | .
CCC1=Nc2cc(C(=O)NCCN3CCCC3)ccc2Sc2ccccc21 | / | . | . | / | / | .
Cc1ccccc1-c1noc(-c2ccccc2C(=O)NCC2CCCO2)n1 (configuration not stated) | 62.3 | . | / | / | . | .
CN1c2ccccc2C(C)(C)C12C=Cc1cc(O)ccc1O2 (configuration not stated) | 63 | . | . | . | 72 | .
O=C(CN1C(=O)CSc2ccc(S(=O)(=O)N3CCCCC3)cc21)NCc1ccccc1 | / | . | . | / | / | .

High-throughput results: PubChem BioAssay, several laboratories
